From PubChem BioAssay (Tox21) come the findings set out here.

Experiment [1] can be described thus: qHTS assay to identify small molecule antagonists of the estrogen receptor alpha (ER-alpha) signaling pathway using the BG1 cell line in the presence of 0.1 nM 17-beta-estradiol - cell viability counter screen (AID 1259241). Note: nearly all actives have a fitted effect of over 40% in size. Note: potency is the fitted concentration of half-maximal effect. Summed up: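 VM7Luc4E2 cells (endogenous ER-alpha, 4×ERE-luciferase), hormone-starved 5 days in charcoal-stripped FBS, were treated with compounds plus 0.1 nM 17beta-estradiol for 22 hr at 37C; viability read in same wells as CellTiter-Fluor live-cell protease fluorescence.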
For orientation: Quantitative high-throughput screening tests each substance at several concentrations.

Experiment [2] is described as follows: qHTS assay to identify small molecule antagonists of the androgen receptor (AR) signaling pathway using the MDA cell line in the presence of 0.5 nM R1881 - cell viability counter screen (AID 1259242). Note: nearly all actives have a fitted effect of over 45% in size. Note: potency is the fitted concentration of half-maximal effect. Put shortly:
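Counter screen for cytotoxicity run in the same wells as the AR antagonist reporter screen: MDA-kb2 cells were treated 16 hr with test compounds and 0.5 nM R1881, then live-cell protease activity was measured by fluorescence.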

Experiment [3] addresses Estrogen receptor (Homo sapiens) (UniProt P03372). Description: qHTS assay to identify small molecule antagonists of the estrogen receptor alpha (ER-alpha) signaling pathway using the BG1 cell line in the presence of 0.1 nM 17-beta-estradiol (AID 1259244). Note: nearly all actives have a fitted effect of over 50% in size. Note: potency is the fitted concentration of half-maximal effect. Summed up:
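Cells: VM7Luc4E2, endogenous ER-alpha, 4x ERE-luc stable. Pre-culture 5 d, phenol red-free, charcoal-stripped FBS. Plated 24 h, compound + E2 0.1 nM final, 22 h 37C/5% CO2. Readout ONE-Glo luminescence.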

A short description of experiment [4]: qHTS assay to identify small molecule HDAC inhibitors (AID 1259364). Note: nearly all actives have a fitted effect of over 45% in size. Note: potency is the fitted concentration of half-maximal effect. Summed up: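 Luminescence from a cell-permeant luminogenic class I/II HDAC substrate reports endogenous deacetylase activity in intact HCT-116 cells treated with compounds for 2 h.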
The nature of experiment [5]: qHTS assay to identify small molecule HDAC inhibitors - cell viability counter screen (AID 1259365). Note: series mostly up to about 92 µM; nearly all actives have a fitted effect of over 50% in size. Put shortly: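 Wild-type HCT-116 cells were seeded at 1,500 per well, incubated overnight at 37 C, then exposed to compounds in DMSO for 2hr. Viability was read by CellTiter-Glo luminescence after 30min at room temperature.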
Experiment [6] in a line: qHTS assay to identify small molecule agonists of the sonic hedgehog signaling (Shh) pathway - cell viability counter screen (AID 1259366). Note: nearly all actives have a fitted effect of over 50% in size. Note: potency is the fitted concentration of half-maximal effect. Summed up:
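NIH/3T3-derived 3T3 Gli1-Luc cells (stable Gli1-responsive firefly luciferase reporter) were seeded, rested 4 hr at 37 C/5% CO2, then exposed to compounds in DMSO for 24 hr; viability was read by CellTiter-Fluor fluorescence in the same wells.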

Experiment [7] in a line: qHTS assay to identify small molecule antagonists of the sonic hedgehog signaling (Shh) pathway - cell viability counter screen (AID 1259367). Note: nearly all actives have a fitted effect of over 55% in size. Note: potency is the fitted concentration of half-maximal effect. Put shortly: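 Using CellTiter-Fluor, viability of Gli1-Luc reporter 3T3 cells is read by fluorescence in the wells used for the Shh luciferase assay. Treatment lasts 23 hr with conditioned medium, then reagent 1 hr at 37C.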
A short description of experiment [8]: qHTS assay to identify small molecule agonists of the sonic hedgehog signaling (Shh) pathway (AID 1259368; calls by dose curve; note: series mostly up to about 92 µM; nearly all actives have a fitted effect of over 15% in size). Summed up: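 3T3Gli1-Luc (NIH/3T3 clone, stable Gli1-Luc); 4 hr pre-incubation, then cpd in DMSO 24 hr, 37 C/5% CO2; luciferase reagent 30 min RT; luminescence.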
For experiment [9], the target named is Androgen receptor (Homo sapiens) (UniProt P10275). The experiment can be described thus: qHTS assay to identify small molecule antagonists of the androgen receptor (AR) signaling pathway using the MDA cell line in the presence of 0.5 nM R1881 (AID 1259243). Note: nearly all actives have a fitted effect of over 50% in size. Note: potency is the fitted concentration of half-maximal effect. Put shortly:
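Luciferase luminescence is the read-out: compounds are tested for suppressing 0.5 nM R1881-driven MMTV reporter activity in MDA-kb2 cells after 16 hr at 37C.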

Experiment [10] is described as follows: qHTS assay to identify small molecule phospholipidosis (PLD) inducers (AID 1259344; active = well fitted curve in the direction sought with a large enough effect; an effect the other way counts as inactive or inconclusive). Put shortly:
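Fluorescent phospholipid staining (LipidTOX Red) measured by automated microscopy in fixed HepG2 cells after 24 h treatment; nuclei counterstained with Hoechst 33342; amiodarone as reference inducer.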

“And” between values parts separate entries of the source, which are not always exact repeats. Identical values can stand only once. Records with an inconclusive call do not appear. Some structures have more than one record in an assay (separate samples or runs), and their calls can disagree. The source made the active and inactive calls. Unless noted, calls come from the whole dose curve; as a rule, active = well fitted curve in the direction sought with a large enough effect in the repeat runs; inconclusive = weak or mixed curves; inactive = no such curve, though single readings can be large; an effect the other way counts as inactive or inconclusive.

Sequence of Estrogen receptor (Homo sapiens) (P03372 whole entry, looked up): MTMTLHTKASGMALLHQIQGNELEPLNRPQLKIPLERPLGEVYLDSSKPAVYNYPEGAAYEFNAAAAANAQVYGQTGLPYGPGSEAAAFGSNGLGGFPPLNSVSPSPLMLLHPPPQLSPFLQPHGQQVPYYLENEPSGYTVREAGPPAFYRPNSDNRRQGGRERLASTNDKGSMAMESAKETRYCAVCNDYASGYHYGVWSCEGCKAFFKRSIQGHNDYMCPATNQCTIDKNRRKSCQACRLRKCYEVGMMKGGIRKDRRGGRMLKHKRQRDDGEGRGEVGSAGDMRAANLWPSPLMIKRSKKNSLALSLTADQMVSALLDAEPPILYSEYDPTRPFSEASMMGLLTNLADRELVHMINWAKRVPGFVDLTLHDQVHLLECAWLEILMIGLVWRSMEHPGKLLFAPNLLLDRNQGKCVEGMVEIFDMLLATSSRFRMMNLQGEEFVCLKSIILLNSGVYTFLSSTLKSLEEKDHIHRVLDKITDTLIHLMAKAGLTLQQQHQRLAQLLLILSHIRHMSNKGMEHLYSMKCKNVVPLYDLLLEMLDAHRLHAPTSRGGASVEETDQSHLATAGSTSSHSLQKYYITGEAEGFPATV
Sequence of Androgen receptor (Homo sapiens) (P10275 whole entry, looked up): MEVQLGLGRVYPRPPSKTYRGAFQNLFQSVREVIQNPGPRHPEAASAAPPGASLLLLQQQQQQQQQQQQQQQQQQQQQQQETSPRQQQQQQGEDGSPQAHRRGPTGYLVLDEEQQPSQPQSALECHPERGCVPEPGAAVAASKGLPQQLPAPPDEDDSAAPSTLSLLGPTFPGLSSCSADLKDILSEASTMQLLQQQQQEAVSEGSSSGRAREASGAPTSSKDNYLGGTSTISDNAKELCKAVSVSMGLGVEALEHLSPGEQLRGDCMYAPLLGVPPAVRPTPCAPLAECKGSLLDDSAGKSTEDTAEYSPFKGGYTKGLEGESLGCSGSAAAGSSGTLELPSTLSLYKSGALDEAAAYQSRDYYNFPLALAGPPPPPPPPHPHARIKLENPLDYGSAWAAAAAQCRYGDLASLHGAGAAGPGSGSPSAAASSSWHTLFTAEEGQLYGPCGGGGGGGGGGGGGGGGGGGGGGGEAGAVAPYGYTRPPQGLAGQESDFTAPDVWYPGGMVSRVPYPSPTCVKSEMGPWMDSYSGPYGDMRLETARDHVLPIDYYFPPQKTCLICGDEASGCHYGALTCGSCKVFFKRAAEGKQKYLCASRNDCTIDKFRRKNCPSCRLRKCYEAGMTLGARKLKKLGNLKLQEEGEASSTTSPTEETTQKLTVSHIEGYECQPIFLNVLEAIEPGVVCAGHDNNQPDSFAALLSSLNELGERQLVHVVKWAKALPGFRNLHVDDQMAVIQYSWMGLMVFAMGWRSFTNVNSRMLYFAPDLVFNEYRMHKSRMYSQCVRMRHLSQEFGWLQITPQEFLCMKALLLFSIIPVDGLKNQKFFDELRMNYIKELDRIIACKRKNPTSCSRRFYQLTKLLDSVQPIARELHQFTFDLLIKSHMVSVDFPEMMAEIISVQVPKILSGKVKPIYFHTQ

As for `CCOP(=S)(OCC)SCn1c(=O)oc2cc(Cl)ccc21`, the Potency entry in [1], in [2], in experiment [3], in experiment [4], in experiment [5] and in experiment [6] was “inactive” each time. Moreover, the Potency entry in [7] and in experiment [8] was “inactive” throughout.
`S=c1[nH]c2ccccc2[nH]1`: the Potency result in [1], in experiment [2], in experiment [9], in [4], in [5] and in experiment [6] was “inactive” each time. The Potency result in experiment [7] and in experiment [8] was “inactive” each time.
Consider `CC(C)Nc1nc(Cl)nc(NC(C)C)n1`, for which the Potency entry in experiment [1], in [2], in experiment [3], in experiment [4], in experiment [5] and in experiment [6] was “inactive” each time. The Potency entry in experiment [7] and in experiment [8] was “inactive” in each case.
As to `O=[N+]([O-])c1ccc(Cl)c([N+](=O)[O-])c1`, the Potency was 27.7 µM (active) and 54.5 µM (active) in experiment [1]; 24.7 µM (active) and 21.7 µM (active) in [2]; 12.4 µM (active) in experiment [9]; 31.1 µM (active) and 43.3 µM (active) in experiment [3]; 5.53 µM (active) and 13.7 µM (active) in experiment [6]; 3.92 µM (active) and 10.9 µM (active) in experiment [7]. Further, the Potency entry in [4] and in experiment [8] was “inactive” each time.
In the case of `CCCCCCCCCCCCCl`, the Potency entry in experiment [1], in [2], in experiment [3], in experiment [4], in [5] and in experiment [6] was “inactive” each time. Also, the Potency result in [7] and in experiment [8] was “inactive” each time.
`CCC1(c2ccc(N)cc2)CCC(=O)NC1=O` (stereo not given): the Potency result in experiment [1], in experiment [2], in experiment [9], in experiment [3], in [4] and in experiment [5] was “inactive” throughout. Besides, the Potency entry in experiment [6], in experiment [7] and in experiment [8] was “inactive” each time. Further, in [10], the outcome was inactive.
With `C=C(C)C#N`, the Potency result in experiment [1], in experiment [2], in experiment [3], in experiment [4], in experiment [5] and in [6] was “inactive” in each case. Besides, the Potency result in experiment [7] and in [8] was “inactive” each time.
Regarding `COC(=O)Nc1nc2ccccc2[nH]1`, the Potency entry in experiment [1], in [2], in experiment [9], in experiment [6], in [7] and in [8] was “inactive” throughout. Further, the Potency in [4] was 24.3 µM (active) and 27.3 µM (active).
For the compound `CC(C)=CC1C(C(=O)OCc2cccc(Oc3ccccc3)c2)C1(C)C` (stereo not given), the Potency entry in experiment [1], in experiment [2], in experiment [3], in experiment [4], in experiment [6] and in experiment [7] was “inactive” each time. Besides, the Potency result in [8] is “inactive”. Besides, the outcome in experiment [10] was inactive.
`CC1(C)Cc2cccc(O)c2O1`: the Potency result in experiment [1], in experiment [2], in experiment [3], in experiment [4], in experiment [5] and in [6] was “inactive” each time. Further, the Potency entry in [7] and in experiment [8] was “inactive” each time.
For `CCC(=O)Nc1ccc(Cl)c(Cl)c1`, the Potency entry in experiment [1], in [2], in [4], in experiment [6], in experiment [7] and in [8] was “inactive” each time. Further, the Potency in [9] was 7 µM (active) and 13.7 µM (active).
In the case of `CC(C)=CC1C(C(=O)OCN2C(=O)C3=C(CCCC3)C2=O)C1(C)C` (stereo not given), the Potency result in experiment [1], in experiment [2], in experiment [9], in experiment [4], in experiment [5] and in [6] was “inactive” throughout. The Potency entry in experiment [7] and in experiment [8] was “inactive” throughout. Moreover, the outcome in experiment [10] was inactive.
As for `COP(=S)(OC)Oc1ccc(S(=O)(=O)N(C)C)cc1`, the Potency entry in experiment [1], in [2], in experiment [9], in experiment [3], in [4] and in experiment [5] was “inactive” throughout. The Potency entry in experiment [6], in [7] and in experiment [8] was “inactive” in each case. The compound was classed as inactive in experiment [10].
As for `N#Cc1nn(-c2c(Cl)cc(C(F)(F)F)cc2Cl)c(N)c1S(=O)C(F)(F)F` (stereo not given), the Potency entry in experiment [1], in [2], in [4], in [5], in [6] and in experiment [7] was “inactive” in each case. The Potency entry in [8] was “inactive”. The Potency in experiment [9] was 9.75 µM (active) and 15 µM (active); in experiment [3], 6.9 µM (active) and 21.1 µM (active). Further, the compound was classed as inactive in experiment [10].
With `CNC(=O)Oc1cccc2c1OC(C)(C)C2`, the Potency entry in experiment [1], in [2], in [9], in [3], in experiment [4] and in experiment [5] was “inactive” each time. Moreover, the Potency result in [6], in [7] and in [8] was “inactive” each time.
As to `CCCCOCCOC(C)=O`, the Potency result in experiment [1], in experiment [2], in experiment [3], in experiment [4], in experiment [5] and in experiment [6] was “inactive” each time. In addition, the Potency entry in [7] and in experiment [8] was “inactive” each time.
As to `COc1ccc(O)c(C(C)(C)C)c1`, the Potency result in [1], in [2], in [3], in experiment [4], in [5] and in experiment [6] was “inactive” each time. The Potency entry in experiment [7] and in [8] was “inactive” each time.
As to `c1ccc2c(c1)Nc1ccccc1S2`, the Potency entry in [1], in experiment [2], in [3], in experiment [4], in experiment [6] and in experiment [7] was “inactive” in each case. Further, the Potency result in experiment [8] is “inactive”. In [10], the outcome was inactive.
Regarding `Clc1ccc(C(Cl)(Cl)Cl)cc1`, the Potency result in experiment [1], in experiment [2], in [3], in experiment [4], in experiment [5] and in [6] was “inactive” throughout. For the same compound, the Potency result in experiment [7] and in experiment [8] was “inactive” each time.
On to `N#Cc1cccnc1`, for which the Potency result in experiment [1], in [2], in [3], in experiment [4], in experiment [5] and in experiment [6] was “inactive” throughout. Besides, the Potency result in [7] and in experiment [8] was “inactive” each time.
Regarding `CNC(=O)CSP(=S)(OC)OC`, the Potency result in [1], in experiment [2], in experiment [3], in [4], in experiment [5] and in [6] was “inactive” in each case. Moreover, the Potency entry in experiment [8] is “inactive”. In addition, the Potency in experiment [7] is 28.1 µM (active) and inactive.
As for `CC(C)Nc1ccc(Nc2ccccc2)cc1`, the Potency in [1] is 43.1 µM (active); in [2], 60.9 µM (active); in [3] it was 21.6 µM (active); in experiment [6] it was 24.2 µM (active) and 24.3 µM (active); in experiment [7], 21.6 µM (active) and 24.3 µM (active). For the same compound, the compound was called inactive in [10]. The Potency entry in [5] and in experiment [8] was “inactive” each time.
On to `C=CC(=O)OCC(CC)(COC(=O)C=C)COC(=O)C=C`, for which the Potency was 70.4 µM (active) in experiment [1]; 31.5 µM (active) in experiment [2]; 4.99 µM (active) and 13.7 µM (active) in [9]; 22.3 µM (active) and inactive in experiment [3]; 11.2 µM (active) and 9.69 µM (active) in experiment [6]; 8.87 µM (active) and 9.69 µM (active) in experiment [7]. In addition, the Potency entry in experiment [4] and in experiment [8] was “inactive” throughout.
For `O=[N+]([O-])/N=C1\NCCN1Cc1ccc(Cl)nc1`, the Potency entry in experiment [1], in [2], in experiment [9], in experiment [3], in [4] and in experiment [5] was “inactive” in each case. For the same compound, the Potency entry in experiment [6], in experiment [7] and in [8] was “inactive” each time. In addition, in experiment [10], the call was inactive.
